A selection: hits, their analogues and other compounds. The true share with any hit is near 6%.
D1 antag – blocks dopamine activation of the human D1 receptor; P21728; HEK293 TREx D1 cells, calcium flux, dopamine EC80; active compounds read low; activity change, negative = inhibition, % at 10 µM; 360,000 tested, 3.2% active; AID 504652; in the data active means activity change below about -30%
Target sequence (P21728 whole entry, looked up): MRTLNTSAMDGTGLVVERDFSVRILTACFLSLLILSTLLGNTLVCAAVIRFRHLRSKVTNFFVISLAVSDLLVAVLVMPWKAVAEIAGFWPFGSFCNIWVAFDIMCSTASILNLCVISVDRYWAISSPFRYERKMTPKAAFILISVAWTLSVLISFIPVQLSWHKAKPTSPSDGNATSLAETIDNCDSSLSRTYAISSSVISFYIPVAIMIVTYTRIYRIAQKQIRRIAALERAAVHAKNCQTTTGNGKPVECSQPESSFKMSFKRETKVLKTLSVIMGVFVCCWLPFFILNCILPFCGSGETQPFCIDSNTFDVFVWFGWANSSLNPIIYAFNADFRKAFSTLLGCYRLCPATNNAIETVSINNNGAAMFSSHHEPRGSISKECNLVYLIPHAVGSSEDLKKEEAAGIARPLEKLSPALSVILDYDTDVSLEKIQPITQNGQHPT
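Cells carrying a force-coupled, tetracycline-inducible human D1 receptor report calcium flux. Each well gets a 10 s baseline, compound with 180 s monitoring, then an EC80 dopamine stimulus with a second 180 s kinetic read.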
DRD3 antagonist – antagonists of human D3 dopamine receptor; D3R cells, DiscoveRx beta-arrestin luminescence, antagonist mode; active compounds read low; AID 652054; P35462; 360,000 tested, 2.5% active; max response, negative = inhibition, %; in the data active means max response below about -50%; inconclusive means no clear call, values can overlap the other calls
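Cells plated overnight at 1500 cells/well, then exposed to library compounds with dopamine controls for 90 minutes at 37 degrees C. DiscoveRx reagent added for 30–60 minutes at room temperature; luminescence read, quantitative HTS format.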
D1 agonist – activates the human D1 dopamine receptor | activation, % at 2 µM | 360,000 tested, 1% active | HEK293 T-REx D1 cells, calcium flux, agonist mode | P21728; in the data active means activation above about 30%
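Tetracycline-induced HEK293 TREx D1 cells, force-coupled to calcium signalling, were dye-loaded with a no-wash calcium kit. Compound was pin-added after a 10 s baseline. Fluorescence was read kinetically at 1 cycle/s for 180 s, with calcium rises flagged as agonism.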
D1 potentiator – human D1 dopamine receptor positive modulation; P21728; HEK293 TREx D1 cells, calcium flux, dopamine EC20 potentiation; potentiation, % at 10 µM; 360,000 tested, 0.036% active; AID 504651; in the data active means potentiation above about 30%
DRD3 agonist – activates the human D3 dopamine receptor. P35462. D3R DiscoveRx beta-arrestin cells, luminescence, 90 min. max activation, %. 410,000 tested, 0.58% active; in the data active means max activation above about 30%
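Cells at 1500/well, incubated overnight, then treated with pinned compounds (dopamine as control) for 90 min at 37 degrees C. DiscoveRx reagent added for 30 - 60 minutes at room temperature; luminescence read.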
A number is an active result; n = inactive; u = inconclusive; x = no result shown.

SMILES | D1 antag | DRD3 antagonist | D1 agonist | D1 potentiator | DRD3 agonist
COc1ccc(OC)c(/C=C2\N=C(c3ccccc3)OC2=O)c1 | n | n | 74 | n | n
CCCCCCN[C@H]1CCC2C3CC=C4C[C@@H](O)CC[C@]4(C)C3CC[C@@]21C (some centres undefined) | x | n | x | x | n
Cc1c(-n2c(O)c(C3=c4ccccc4=NC3=O)sc2=O)c(=O)n(-c2ccccc2)n1C | n | n | n | n | n
COc1ccc(C2=NS(=O)(=O)N(C)C(C(=O)Nc3ccc(OC(F)(F)F)cc3)=C2)cc1 | -37.1 | x | n | n | n
CN(C)c1cc[n+](CC(=O)N2CCCc3ccccc32)cc1 | n | u | n | n | n
CCCCn1nc(-c2ccccc2)c2nc3ccccc3nc21 | n | x | 50.8 | n | x
COc1ccc2oc(=O)cc(CN3CCN(C(=O)c4ccccc4)CC3)c2c1 | n | x | n | n | n
O=C(Cn1c(SCCOc2ccccc2)nc2ccccc21)N1CCOCC1 | n | x | n | n | n
COc1ccc(/C=C2\SC(=S)N(CC3CCCO3)C2=O)cc1 (centres undefined) | n | n | n | n | n
CN1CCN(CCCNC(=O)c2cc3c(=O)n(C)c4ccccc4c3s2)CC1 | n | n | n | n | n
Cc1cc2oc(C(=O)Nc3c(C(=O)Nc4ccccc4)oc4ccccc34)cc(=O)c2cc1C | -42.9 | x | n | n | n
Cc1cc(C)nc(SCC(=O)OCC(=O)Nc2nc3ccccc3s2)n1 | n | n | 31 | n | n
CC(C)C(=O)NCCn1ccc2ccccc21 | n | -53 | n | n | n
CCCc1nc2c(=O)n(C)c(=O)nc-2n(C)n1 | n | -61 | n | n | n
O=C(Nc1ccc(F)cc1F)c1c(C(F)(F)F)ccnc1Oc1cccc(C(F)(F)F)c1 | n | -58 | n | n | n
Cc1cccc(CCNC(=O)CN(c2ccc(C(C)C)cc2)S(=O)(=O)c2c(C)nn(C)c2C)c1 | n | x | n | n | n
O=C(CCCSc1ccc(Cl)cc1)Nc1cc(S(=O)(=O)N2CCOCC2)ccc1O | -45 | n | n | n | n
CC1CN(C(=O)COc2ccc3ccccc3c2Br)CC(C)O1 (centres undefined) | n | u | n | n | n
CCCCn1c2nc3ccccc3nc2c2c(=O)n(-c3ccccc3)cnc21 | n | n | n | n | n
Cc1cc(NC(=O)c2ccc(NC(=O)CCS(=O)(=O)c3cccs3)cc2)ccc1Br | -38.0 | x | n | n | n
CCCC1=C(C(=O)OCC)C(c2ccc(OC)c(C)c2OC)C(C#N)=C(N)O1 (centres undefined) | n | n | 56.3 | n | n
CCc1ccc(C(C)NC(=O)c2ccc3c(c2)OCO3)cc1 (centres undefined) | -42 | n | n | n | n
N/C(=N/OC(=O)c1cccc([N+](=O)[O-])c1)c1cccc([N+](=O)[O-])c1 | n | -53 | n | n | n
c1cncc(CNc2ncnc3sc4c(c23)CCC4)c1 | -43 | n | n | n | n
CCOC(=O)C1Cc2ccccc2CN1 (centres undefined) | n | -66.4 | n | n | n
SMILES | D1 antag | DRD3 antagonist | D1 agonist | D1 potentiator | DRD3 agonist
Cc1cccc(C(=O)NC(NCc2ccco2)C(Cl)(Cl)Cl)c1 (centres undefined) | n | n | n | n | n
COC(=O)C1=C(C)N(Cc2ccccc2)C(=O)N[C@H]1c1cccc(C(F)(F)F)c1 | n | n | n | n | n
O=C(NC(c1ccc(-c2ccccc2)cc1)c1cnccn1)C1CCN(Cc2ccc(Oc3ccccc3)cc2)CC1 (centres undefined) | x | -54.1 | x | x | n
CCc1nnc(SC(CC)C(=O)Nc2ccc(OC)c(Cl)c2)c2cc3occc3n12 (centres undefined) | n | x | n | n | n
COc1cccc(NC(=O)CSC2=Nc3ccccc3N=C(c3ccc(F)cc3)C2)c1 | n | x | n | n | n
O=C(NC1CCCCC1)C(=O)N(Cc1cccnc1)C(C(=O)NCc1ccco1)c1ccccc1 (centres undefined) | -35 | x | n | n | x
N#C/C(=C/c1ccc(N2CCOCC2)o1)C(=O)Nc1ccccc1 | n | n | 215 | n | n
COc1cccc(/C(O)=C/c2nc3ccc(C(=O)NCCc4cccc(C)c4)cc3[nH]c2=O)c1 | -40.6 | n | 46.2 | n | n
CCOC(=O)N1CCN(C(=O)Cc2ccc(C)cc2)CC1 | n | -58 | n | n | n
Nc1c(N(CCC2=CCCCC2)C(=O)Cc2ccc(F)cc2)c(=O)[nH]c(=O)n1Cc1ccccc1 | n | n | n | n | n
COc1ccc(Br)cc1CNC(=O)CCCn1c(=O)c2cccn2c2ccccc21 | n | x | n | n | n
CN(CCOC(=O)c1ccccc1)Cc1ccccc1 | n | u | n | n | n
N#C/C(=C/c1ccc(C(=O)O)cc1)C(=O)Nc1ccccc1 | n | n | n | n | n
CCN1CCN(C(=O)NC2CC(=O)N(c3ccc(OC)cc3)C2)CC1 (centres undefined) | n | n | n | n | n
CCN(C(=O)c1cccs1)c1nc(-c2ccc(OC)cc2)cs1 | n | n | n | n | n
Cc1ccc(-n2nc(CO)c(C(=O)NCCCc3ccccc3)n2)cc1C | n | x | n | n | n
O=C(c1ccco1)[C@@H]1[C@@H]2C(=O)N(c3ccc(F)cc3)C(=O)[C@@H]2C2c3ccccc3C=CN21 (some centres undefined) | n | x | n | n | x
Cc1cccc(C)c1NC(=O)COC(=O)Cc1ccsc1 | n | n | n | n | n
CC(C)c1nc2sc3c(N4CCCCC4)ncnc3c2c2c1CCCC2 | n | x | n | n | n
Cc1ccc(OC(C)C(=O)Nc2ccncc2)cc1C (centres undefined) | -32.2 | n | n | n | n
CCCCN1C2CCCC1CC(NC(=O)c1ccccc1Cl)C2 (centres undefined) | n | n | n | n | n
CN1/C(=C\C(=S)NC(=O)c2ccc([N+](=O)[O-])cc2)C(C)(C)c2ccccc21 | n | n | n | n | n
O=[N+]([O-])c1ccc(N(c2ccccc2)c2ccccc2)cc1 | n | n | 42 | n | n
O=c1cc(-c2ccccc2)c2cc3c(cc2[nH]1)OCCO3 | n | n | n | n | n
O=c1cc(O)sc2ccccc12 | n | n | 40 | n | n
CSCCC(NC(=O)c1ccco1)C(=O)Nc1ccc(C)cn1 (centres undefined) | -34.8 | n | n | n | n
O=C(CCC1CCCN(C(=O)c2cc(C3CC3)[nH]n2)C1)N1CCN(c2ccccn2)CC1 (centres undefined) | -32 | n | n | n | n
CN(C)S(=O)(=O)N(CC(=O)N1CCOCC1)c1ccccc1 | n | -52 | n | n | n

From PubChem BioAssay
